This is an account of results in PubChem BioAssay (NCI).

The structures appear in SMILES notation. This is part of a sample that, as a whole, favours compounds with a hit. Of some 83,000 tested, about 20% had one in any assay.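 Step 1: grow cells in 96-well plates. Step 2: add test compound at a single concentration. Step 3: incubate 48 h. Step 4: record percent growth.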 Unmarked numbers belong to inactive results. The source made the active and inactive calls. The calls were made as follows: active = growth percent below 10; inactive = the rest.

Test systems include HCT-15 colon; HT29 colon; SNB-75 CNS; SNB-19 CNS; U251 CNS; PC-3 prostate; SK-MEL-5 melanoma; UACC-62 melanoma; LOX IMVI melanoma; SK-MEL-28 melanoma; SK-MEL-2 melanoma; EKVX NSCLC; SN12C renal; TK-10 renal; ACHN renal; CAKI-1 renal; A498 renal; CCRF-CEM leukemia; MOLT-4 leukemia; UO-31 renal.
What all share (assay): NCI-60 one-dose screen, 48 h (100 = growth as untreated, 0 = no growth, -100 = all killed)
What all share (details): 10 µM

On to `CN1CCN(c2ccc(C(=O)/C=C/c3cc(Br)ccc3F)cc2)CC1`, for which the growth is -22.6% (active) in the experiment on HCT-15 colon; -13.2% (active) in the experiment with HT29 colon; 40.1% with SNB-75 CNS; 56.5% in the experiment with SNB-19 CNS; 23.8% in the experiment on U251 CNS; 37.1% in the experiment on PC-3 prostate. Besides, the growth in the experiment with SK-MEL-5 melanoma was 18.6%; with UACC-62 melanoma, 64%; in the experiment on LOX IMVI melanoma, -91.8% (active); in the experiment on SK-MEL-28 melanoma, 90.8%; in the experiment on SK-MEL-2 melanoma, 107%; in the experiment on EKVX NSCLC, 55.7%. For the same compound, the growth was 38.2% in the experiment with SN12C renal; 88.6% with TK-10 renal; 63.7% in the experiment on ACHN renal; 50% in the experiment on CAKI-1 renal; 107% in the experiment with A498 renal; -11.4% (active) with CCRF-CEM leukemia. Further, in the experiment with MOLT-4 leukemia, the growth is 24%.

On to `Cc1nc(Nc2nc(C)c3ccc(OCCN4CCOCC4)cc3n2)[nH]c(=O)c1C`, for which the growth in the experiment with HCT-15 colon is -48.7% (active); in the experiment with HT29 colon, -56.9% (active); in the experiment on SNB-75 CNS, 25.9%; in the experiment with SNB-19 CNS, -2.34% (active); in the experiment on U251 CNS, 8.71% (active); in the experiment with PC-3 prostate it was 11.5%. Further, the growth is -97.1% (active) in the experiment on SK-MEL-5 melanoma; -84.6% (active) in the experiment on UACC-62 melanoma; -51.7% (active) with LOX IMVI melanoma; -21.3% (active) in the experiment with SK-MEL-28 melanoma; -90.3% (active) in the experiment on SK-MEL-2 melanoma; -3.4% (active) in the experiment on EKVX NSCLC. Further, the growth is -10.4% (active) in the experiment with SN12C renal; 17.6% in the experiment on TK-10 renal; -50.2% (active) with ACHN renal; -38.4% (active) in the experiment with CAKI-1 renal; -79% (active) in the experiment on A498 renal; -7.55% (active) in the experiment on CCRF-CEM leukemia.

On to `N#Cc1c(NC(=O)c2ccc(C(F)(F)F)cc2C(F)(F)F)sc2c1CCC(=O)C2`, for which the growth was -66% (active) with HCT-15 colon; -57% (active) in the experiment with HT29 colon; 26.4% in the experiment on SNB-75 CNS; 6.86% (active) with SNB-19 CNS; 8.82% (active) with U251 CNS; 2.66% (active) with PC-3 prostate. In addition, the growth is -97.6% (active) in the experiment on SK-MEL-5 melanoma; -89.5% (active) in the experiment on UACC-62 melanoma; -15.1% (active) with LOX IMVI melanoma; -86.2% (active) with SK-MEL-28 melanoma; -38.2% (active) with SK-MEL-2 melanoma; -57.5% (active) with EKVX NSCLC. Moreover, the growth is -99.7% (active) in the experiment on UO-31 renal; -99.4% (active) in the experiment on ACHN renal; -67.6% (active) with CAKI-1 renal; 28.6% with A498 renal; -30% (active) in the experiment with CCRF-CEM leukemia; -16% (active) with MOLT-4 leukemia.

On to `COc1ccc(C=CC(=O)c2ccc(-n3c(C)nc4c(cnn4-c4ccccc4)c3=O)cc2)cc1`, for which the growth in the experiment on HCT-15 colon is 53.5%; in the experiment with HT29 colon, 71.5%; with SNB-75 CNS, 98.1%; in the experiment with SNB-19 CNS, 81.8%; in the experiment with U251 CNS it was 74.1%; with PC-3 prostate, 65.1%. The growth in the experiment with SK-MEL-5 melanoma is 27.7%; with UACC-62 melanoma, 50%; with LOX IMVI melanoma, 43.9%; in the experiment with SK-MEL-28 melanoma, 90.4%; in the experiment with SK-MEL-2 melanoma, 70.6%; in the experiment with EKVX NSCLC, 42.9%. Moreover, the growth with SN12C renal is 81.6%; in the experiment with ACHN renal it was 71%; in the experiment with CAKI-1 renal, 75%; with A498 renal it was 104%; with CCRF-CEM leukemia, 46.4%; in the experiment on MOLT-4 leukemia, 44.7%.

In the case of `COc1ccc(C(=O)CSc2nnc(-c3c[nH]c4ccccc34)n2-c2ccccc2)cc1`, the growth is 73.3% with HCT-15 colon; 83.1% in the experiment with HT29 colon; 15% with SNB-75 CNS; 29.8% with SNB-19 CNS; 34.4% in the experiment with U251 CNS; 50.3% in the experiment on PC-3 prostate. The growth is 81.3% in the experiment with SK-MEL-5 melanoma; 25.8% in the experiment on UACC-62 melanoma; 43.5% in the experiment on LOX IMVI melanoma; 49.7% in the experiment with SK-MEL-28 melanoma; 72% in the experiment on SK-MEL-2 melanoma; 29.3% in the experiment with EKVX NSCLC. Moreover, the growth in the experiment on SN12C renal was 44.4%; with TK-10 renal, 63.9%; with ACHN renal, 22.8%; with CAKI-1 renal, 61.5%; with A498 renal, 111%; in the experiment on CCRF-CEM leukemia it was 82.5%. In the experiment on MOLT-4 leukemia, the growth was 82.1%.

On to `C/C(=C\CSc1ccccc1C(=O)O)CCCC(C)CCCC(C)CCCC(C)C` (stereo not drawn), for which the growth was 21.5% with HCT-15 colon; 59.4% in the experiment on HT29 colon; 114% in the experiment on SNB-75 CNS; 80.4% in the experiment with SNB-19 CNS; 46.8% in the experiment on U251 CNS; 41% in the experiment on PC-3 prostate. The growth was 24.8% in the experiment with SK-MEL-5 melanoma; 42.5% in the experiment with UACC-62 melanoma; 26.3% in the experiment with LOX IMVI melanoma; 71.5% with SK-MEL-28 melanoma; -12% (active) in the experiment on SK-MEL-2 melanoma; 43.3% with EKVX NSCLC. For the same compound, the growth in the experiment on UO-31 renal is 49.5%; with ACHN renal, 37.5%; in the experiment on CAKI-1 renal, 45.1%; in the experiment on A498 renal, 97.4%; in the experiment on CCRF-CEM leukemia, 29.8%; in the experiment with MOLT-4 leukemia, 16.3%.

Turning to `Cc1cccc2cc(-c3cc(-c4ccccc4)nc(=S)[nH]3)c(Cl)nc12`, the growth in the experiment with HCT-15 colon was 53.2%; in the experiment on HT29 colon, 86.5%; with SNB-75 CNS, 103%; in the experiment on SNB-19 CNS it was 82.2%; in the experiment with U251 CNS, 99.1%; in the experiment on PC-3 prostate, 72.5%. In addition, the growth with SK-MEL-5 melanoma is 23.6%; in the experiment on UACC-62 melanoma, 37.5%; in the experiment with LOX IMVI melanoma, 66.9%; in the experiment with SK-MEL-28 melanoma, 59.8%; in the experiment with SK-MEL-2 melanoma, 27.8%; in the experiment on EKVX NSCLC, 76.5%. For the same compound, the growth was 89.2% in the experiment with SN12C renal; 136% in the experiment with TK-10 renal; 78.1% with ACHN renal; 76.2% with CAKI-1 renal; 99% in the experiment on A498 renal; 66.2% with CCRF-CEM leukemia. Moreover, the growth in the experiment on MOLT-4 leukemia was 43.6%.

As for `O=C(NCCCCCCCCCC[P+](c1ccccc1)(c1ccccc1)c1ccccc1)c1ccc(-n2nc(-c3ccccc3O)nc2-c2ccccc2O)cc1`, the growth in the experiment with HCT-15 colon is -90.4% (active); with HT29 colon it was -72.9% (active); in the experiment with SNB-75 CNS it was -27.1% (active); in the experiment on SNB-19 CNS, -93.9% (active); in the experiment on U251 CNS it was -50% (active); in the experiment on PC-3 prostate, -48.3% (active). The growth is -100% (active) with SK-MEL-5 melanoma; -88.9% (active) in the experiment with UACC-62 melanoma; -96.9% (active) in the experiment on LOX IMVI melanoma; -93.8% (active) in the experiment with SK-MEL-28 melanoma; -79.6% (active) with SK-MEL-2 melanoma; -90% (active) in the experiment on EKVX NSCLC. Moreover, the growth in the experiment on SN12C renal was -76.4% (active); in the experiment on TK-10 renal, -91.1% (active); in the experiment on ACHN renal it was -98.6% (active); with CAKI-1 renal, -68.5% (active); in the experiment on A498 renal, -75.1% (active); in the experiment on CCRF-CEM leukemia, 4.27% (active). Further, in the experiment on MOLT-4 leukemia, the growth is -10.4% (active).
